These results are taken from PubChem BioAssay.

Calls of active or inactive are those of the source.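 How the source made its calls, unless noted: active means inhibition of the reporter signal at or above 50%; inactive means inhibition below 50%.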

Experiment [1] can be described thus: inhibitors of TNFa-induced NFkB p65 translocation, primary screen, imaging, HUVEC, MLSMR starter and 10KST1 sets (AID 438;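 active means inhibition above 20% together with a positive visual image hit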;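 further: compound added about 3h40 before a 20 min TNFalpha stimulation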;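 on inhibition: signal is the nuclear over cytoplasmic p65 intensity ratio per well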). The note with it: HUVEC TNFa-induced p65 nuclear translocation; cell count: measured here: nuclei count (cytotoxicity indicator), at 2.08 µM; inhibition: at 2 µM, stronger effect = higher value, 0% TNFa-plus-vehicle, 100% no-TNFa wells.
The nature of experiment [2]: reduction of polyQ htt aggregates in cells – imaging, exon1htt(103Q)mCFP cells, high-content imaging, primary screen (AID 483;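 active means visual image review flags a hit and inhibition of aggregation exceeds 20%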;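 further: compound exposure lasted 3 days before fixation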;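 on nuclei count: percent of the per-plate median nuclei count of sample wells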). The note with it: exon1htt(103Q)mCFP cell line, aggregate imaging, at 2 µM; inhibition of aggregation: stronger effect = higher value; nuclei count: measured here: cell count, toxicity.
A short description of experiment [3]: endothelial E-selectin expression blockers – imaging, HUVEC, immunofluorescence, MLSMR starter and 10KST1 sets, primary screen (AID 487;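 active means visually confirmed hit in the image check and inhibition above 20%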;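 on inhibition: signal is fraction of cell area covered by stained E-selectin grains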;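 on nuclei count: 100% = median nuclei count of all wells on the same plate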). The note with it: HUVEC TNFalpha-induced E-selectin immunofluorescence imaging, at 2 µM; inhibition: stronger effect = higher value; nuclei count: measured here: cell number, toxicity.
The target in experiment [4] is Voltage-gated potassium channel subunit beta-2 (Rattus norvegicus) (UniProt P62483). Kind of experiment: inhibitors of rat Kvbeta2 reductase activity – biochemical, NADPH fluorescence, primary screen (AID 622;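 active means fluorescence slope higher than the sample average by over 3 SD, cut at about -0.22 in these data, passing the limit was not always enough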;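 further: slope of raw intensity against log time taken from 70 to 1610 s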). The note with it: recombinant KvBeta, 4-cyanobenzaldehyde reduction, at 10 µM, stronger effect = higher value.
Experiment [5] shares this target. Kind of experiment: enhancers of rat Kvbeta2 NADPH turnover – biochemical, NADPH fluorescence, primary screen (AID 623;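 active means NADPH fluorescence slope more negative than the mean of all samples by about 3 SD, 99.7% confidence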;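 further: fluorescence intensity change per second fitted from 20 to 320 s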). The note with it: Recombinant KvBeta, NADPH fluorescence decrease slope, 10 min; at 10 µM; stronger effect = lower value.
Experiment [6] deals with Alpha-2C adrenergic receptor (Homo sapiens) (UniProt P18825). Put plainly: compounds altering alpha2C-coupled GIRK flux – cell-based, HEK293 alpha2C/GIRK1/2, thallium flux, primary screen (AID 624;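 active means fluorescence slope after compound addition differing from the mean of all screened samples at 99.7% confidence, in either direction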;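 further: slope of fluorescence ratio to pre-addition baseline per second over 15 to 24 s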). The note with it: thallium flux BTC fluorescence, at 10 µM, actives lie on both sides.
Experiment [7] in a line: blockers of RIG-like receptor reporter activation – cell-based, Sendai virus stimulus, luciferase, 10K MLSCN set, TLR/RLR signaling modifier project, primary screen (AID 602276;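 active means inhibition at or above 50% at 10 µM; inactive means inhibition below 50%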;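 further: firefly luciferase from ISG56 promoter only with Renilla not read in this screen; 0% = Sendai virus plus DMSO and 100% = medium plus DMSO without virus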). The note with it: HEK293 RL24 IRF3 luciferase reporter, at 10 µM, stronger effect = higher value.
Experiment [8] in a line: TLR3 IRF3 reporter activation blockers – cell-based, poly I:C stimulus, luciferase, 10K MLSCN set, primary screen (AID 602277). The note with it: HEK293-TLR3 RL24 IRF3 luciferase reporter, at 10 µM, stronger effect = higher value. For orientation: A reporter such as luciferase makes a cellular process visible.

Alpha-2C adrenergic receptor (Homo sapiens), sequence (P18825 whole entry, looked up): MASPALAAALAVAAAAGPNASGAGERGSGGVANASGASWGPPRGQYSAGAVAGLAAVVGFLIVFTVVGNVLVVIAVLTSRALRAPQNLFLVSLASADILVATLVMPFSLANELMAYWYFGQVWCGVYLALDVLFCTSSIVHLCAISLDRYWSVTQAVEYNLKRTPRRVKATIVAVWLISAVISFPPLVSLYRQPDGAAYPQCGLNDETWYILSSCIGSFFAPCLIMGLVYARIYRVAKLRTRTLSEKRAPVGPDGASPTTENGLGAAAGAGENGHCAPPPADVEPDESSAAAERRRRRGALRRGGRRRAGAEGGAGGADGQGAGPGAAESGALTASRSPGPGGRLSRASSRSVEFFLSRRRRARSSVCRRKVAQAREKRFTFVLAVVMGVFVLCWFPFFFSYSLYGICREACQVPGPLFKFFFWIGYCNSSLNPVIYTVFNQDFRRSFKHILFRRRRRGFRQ
Voltage-gated potassium channel subunit beta-2 (Rattus norvegicus), sequence (P62483 whole entry, looked up): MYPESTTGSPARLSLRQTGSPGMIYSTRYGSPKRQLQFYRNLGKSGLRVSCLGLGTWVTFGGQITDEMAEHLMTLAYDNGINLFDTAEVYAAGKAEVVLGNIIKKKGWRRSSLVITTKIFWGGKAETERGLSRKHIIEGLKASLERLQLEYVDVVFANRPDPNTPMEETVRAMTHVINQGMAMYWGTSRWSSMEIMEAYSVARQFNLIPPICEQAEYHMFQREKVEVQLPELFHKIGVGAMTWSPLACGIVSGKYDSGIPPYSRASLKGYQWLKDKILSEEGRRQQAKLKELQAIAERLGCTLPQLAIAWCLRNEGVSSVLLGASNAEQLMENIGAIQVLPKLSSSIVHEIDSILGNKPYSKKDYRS

On to `Cc1ccccc1Cn1ccc(NC(=O)c2cnn3c(C(F)(F)F)cc(-c4ccco4)nc23)n1`, for which the cell count in experiment [1] is 568. Further, the inhibition (usually the drop in the measured response relative to a control, in per cent) in experiment [1] is -3.8% (inactive); in experiment [3] it was -7.4% (inactive); in experiment [7], 19.2% (inactive); in experiment [8], 32% (inactive). In addition, the inhibition of aggregation in experiment [2] was 10.6% (inactive). Further, the figures for the nuclei count in experiment [2] and in experiment [3] were 96.8% and 99.2%, respectively. Besides, the fluorescence slope in experiment [4] was -0.613 (inactive). In experiment [5], the NADPH fluorescence slope is -5.8e-05 (inactive). In addition, in experiment [6], the slope is 0.00253 (inactive).
`O=C(Nc1cccc(Cl)c1)N1CCN(c2ncccn2)CC1`: the cell count in experiment [1] is 334. Moreover, the inhibition is 2% (inactive) in experiment [1], 19.1% (inactive) in experiment [3], -23.1% (inactive) in experiment [7] and -47% (inactive) in experiment [8]. The inhibition of aggregation in experiment [2] was 21% (inactive). Further, the values for the nuclei count in experiment [2] and in experiment [3] were 94.1% and 84.8%, respectively. In experiment [4], the fluorescence slope is -0.53 (inactive). Besides, the NADPH fluorescence slope in experiment [5] is 4.6e-05 (inactive). Moreover, the slope in experiment [6] was 0.00446 (inactive).
Turning to `CCOC(=O)N1CCC(N2C(=O)c3ccccc3C2Nc2ccccc2C)CC1` (stereo not given), the cell count in experiment [1] came out at 568. The inhibition in experiment [1] is 5.8% (inactive); in experiment [3], -22.5% (inactive); in experiment [7], 3.88% (inactive); in experiment [8] it was 36.9% (inactive). In addition, in experiment [2], the inhibition of aggregation is -4% (inactive). Besides, the nuclei count in experiment [2] was found to be 98.2%; in experiment [3], 106%. Moreover, in experiment [4], the fluorescence slope is -0.531 (inactive). The NADPH fluorescence slope in experiment [5] was -3.2e-05 (inactive). Moreover, the slope in experiment [6] was 0.00624 (inactive).
In the case of `O=C(NCc1ccccc1)C1CCCN(S(=O)(=O)c2cccnc2)C1` (stereo not given), the cell count in experiment [1] is 230. Also, the inhibition in experiment [1] is -0.7% (inactive); in experiment [3], -59.6% (inactive); in experiment [7], 5.96% (inactive); in experiment [8], 11% (inactive). The inhibition of aggregation in experiment [2] was 0.8% (inactive). Also, the nuclei count was determined as 92.5% in experiment [2] and 98.3% in experiment [3]. For the same compound, the fluorescence slope in experiment [4] is -0.549 (inactive). The NADPH fluorescence slope in experiment [5] was -1.4e-05 (inactive). Besides, in experiment [6], the slope is 0.0054 (inactive).
In the case of `O=C(CSc1nnnn1C1CCCC1)Nc1cccc(NC(=O)c2ccco2)c1`, the cell count in experiment [1] stood at 747. In addition, the inhibition in experiment [1] is -15.8% (inactive); in experiment [3], -76.4% (inactive); in experiment [7], 5.72% (inactive); in experiment [8] it was 9.32% (inactive). Moreover, the inhibition of aggregation in experiment [2] was 21.9% (inactive). In addition, the nuclei count in experiment [2] turned out to be 56.9%; in experiment [3] it was 132%. In addition, the fluorescence slope in experiment [4] was -0.329 (inactive). The NADPH fluorescence slope in experiment [5] was 2.2e-05 (inactive). In addition, the slope in experiment [6] is 0.00506 (inactive).
As to `CCOc1ccccc1-n1c(SCC(=O)NCc2ccco2)nnc1-c1ccncc1`, in experiment [1], the cell count stood at 376. For the same compound, the inhibition was 8.9% (inactive) in experiment [1], 6% (inactive) in experiment [3], 7.96% (inactive) in experiment [7] and 21.5% (inactive) in experiment [8]. In experiment [2], the inhibition of aggregation is 6% (inactive). Further, the nuclei count was 93% in experiment [2] and 85.8% in experiment [3]. Also, the fluorescence slope in experiment [4] is -0.405 (inactive). The NADPH fluorescence slope in experiment [5] was 3.6e-05 (inactive). Besides, the slope in experiment [6] is 0.00499 (inactive).
Take `COc1ccc(CNC(=O)CCc2nc(-c3ccccc3F)no2)c(OC)c1`: the cell count in experiment [1] was 354. Besides, the inhibition in experiment [1] is 1.7% (inactive); in experiment [3], 37.2% (inactive); in experiment [7] it was 8.05% (inactive); in experiment [8] it was 0.538% (inactive). For the same compound, the inhibition of aggregation in experiment [2] is 19.9% (inactive). Besides, the nuclei count in experiment [2] stood at 98%; in experiment [3] it was 86.3%. For the same compound, the fluorescence slope in experiment [4] is -0.378 (inactive). Also, the NADPH fluorescence slope in experiment [5] was -2e-05 (inactive). Also, the slope in experiment [6] is 0.00384 (inactive).
With `Cc1occc1C(=O)N1CCN(c2ncccn2)CC1`, the cell count in experiment [1] turned out to be 347. Further, the inhibition is -12.5% (inactive) in experiment [1], -117% (inactive) in experiment [3], -8.62% (inactive) in experiment [7] and 4.37% (inactive) in experiment [8]. In experiment [2], the inhibition of aggregation was 5% (inactive). Further, the nuclei count in experiment [2] worked out at 102%; in experiment [3] it was 101%. Further, the fluorescence slope in experiment [4] was -0.356 (inactive). In addition, in experiment [5], the NADPH fluorescence slope is 6.9e-06 (inactive). In experiment [6], the slope was 0.00583 (inactive).
In the case of `Cc1onc(-c2ccccc2)c1C(=O)N1CCN(C(=O)c2ccco2)CC1`, in experiment [1], the cell count is 601. Also, the inhibition in experiment [1] was 2.2% (inactive); in experiment [3], -20.4% (inactive); in experiment [7], 14.1% (inactive); in experiment [8] it was 20.5% (inactive). In addition, in experiment [2], the inhibition of aggregation is -0.2% (inactive). The results for the nuclei count in experiment [2] and in experiment [3] were 111% and 93.8%, respectively. Also, the fluorescence slope in experiment [4] is -0.5 (inactive). For the same compound, the NADPH fluorescence slope in experiment [5] is -4.3e-05 (inactive). Besides, the slope in experiment [6] is 0.00556 (inactive).
Take `C=CCNC(=O)c1ccc(Cl)cc1Cl`: the cell count in experiment [1] is 344. Also, the inhibition in experiment [1] is 1.6% (inactive); in experiment [3], -31.6% (inactive); in experiment [7], 0.0277% (inactive); in experiment [8], 23.8% (inactive). Moreover, in experiment [2], the inhibition of aggregation was -21.2% (inactive). Besides, the results for the nuclei count in experiment [2] and in experiment [3] were 87.7% and 91.8%, respectively. In addition, the fluorescence slope in experiment [4] is -0.478 (inactive). Also, the NADPH fluorescence slope in experiment [5] is -4.6e-05 (inactive). Also, in experiment [6], the slope was 0.00715 (inactive).
